NOD2-RIPK2 inh: NOD2-RIPK2 binding disruptors in cells, primary screen, fluorescence, CHO cells, BLA complementation | AID 624267, 2012 | CCF4 ratio | actives 0.38% (n = 360,000) | inhibition, % at 4.98 µM; in the data active = inhibition above about 21%;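 also: 0% = vehicle only and 100% = reference blocker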
TLR9-MyD88 block: inhibitors of TLR9-MyD88 association in cells, primary screen, cell-based, CHO, BLA complementation, fluorescence | Toll-like receptor 9 (Homo sapiens) + Myeloid differentiation primary response protein … | CCF4 FRET ratio | inhibition, % at 4.98 µM | actives 0.21% (n = 340,000) | AID 504734, 2011;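 active = inhibition above the mean over all tested compounds plus 3 SD, cut at about 21% in these data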;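 also: 0% = DMSO only wells and 100% = clavulanate BLA inhibitor control wells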
Target sequence (Q99836 whole entry, looked up): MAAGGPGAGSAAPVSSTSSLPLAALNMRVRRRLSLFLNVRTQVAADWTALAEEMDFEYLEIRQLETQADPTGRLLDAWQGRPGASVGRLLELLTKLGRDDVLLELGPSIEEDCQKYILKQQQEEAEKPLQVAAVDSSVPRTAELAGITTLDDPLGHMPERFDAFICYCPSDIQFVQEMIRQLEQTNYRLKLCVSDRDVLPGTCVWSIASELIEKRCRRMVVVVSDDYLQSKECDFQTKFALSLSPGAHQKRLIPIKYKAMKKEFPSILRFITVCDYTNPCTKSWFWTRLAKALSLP
Target sequence (Q9NR96 whole entry, looked up): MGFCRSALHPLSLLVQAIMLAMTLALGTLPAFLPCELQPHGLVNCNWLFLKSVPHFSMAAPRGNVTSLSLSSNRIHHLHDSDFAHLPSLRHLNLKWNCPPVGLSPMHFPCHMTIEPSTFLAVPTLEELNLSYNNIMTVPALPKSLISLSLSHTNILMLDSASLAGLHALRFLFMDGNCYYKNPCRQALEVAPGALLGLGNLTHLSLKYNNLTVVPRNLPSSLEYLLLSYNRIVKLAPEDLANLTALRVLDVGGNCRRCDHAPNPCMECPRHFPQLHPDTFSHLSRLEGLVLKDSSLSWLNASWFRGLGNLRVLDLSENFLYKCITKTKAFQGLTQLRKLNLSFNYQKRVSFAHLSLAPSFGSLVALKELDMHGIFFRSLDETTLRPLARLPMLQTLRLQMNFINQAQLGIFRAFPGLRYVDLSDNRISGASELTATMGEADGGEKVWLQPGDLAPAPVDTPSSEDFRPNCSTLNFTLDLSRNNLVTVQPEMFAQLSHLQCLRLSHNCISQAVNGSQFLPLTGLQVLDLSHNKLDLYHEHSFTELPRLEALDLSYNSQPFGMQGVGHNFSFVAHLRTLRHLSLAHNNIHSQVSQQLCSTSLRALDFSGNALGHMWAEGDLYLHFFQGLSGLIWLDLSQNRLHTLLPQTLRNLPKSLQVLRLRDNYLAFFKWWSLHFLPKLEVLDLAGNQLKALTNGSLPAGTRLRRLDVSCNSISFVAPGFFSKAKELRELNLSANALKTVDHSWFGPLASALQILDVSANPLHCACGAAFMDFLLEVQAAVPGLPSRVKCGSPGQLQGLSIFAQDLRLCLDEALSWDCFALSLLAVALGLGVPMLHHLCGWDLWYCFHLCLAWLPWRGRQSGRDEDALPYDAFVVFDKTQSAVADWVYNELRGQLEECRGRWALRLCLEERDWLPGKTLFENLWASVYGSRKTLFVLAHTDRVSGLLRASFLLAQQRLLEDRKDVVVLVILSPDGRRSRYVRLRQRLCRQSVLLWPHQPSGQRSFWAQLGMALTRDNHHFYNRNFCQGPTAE
TLR4-MyD88 BLA: inhibitors of TLR4-MyD88 association in cells, primary screen, cell-based, HeLa CL3-4, BLA complementation, FRET ratio. Toll-like receptor 4 (Homo sapiens) + Myeloid differentiation primary response protein …. HeLa CL3-4 TLR4/MyD88 BLA complementation. inhibition, % at 8.4 µM. actives 0.18% (n = 200,000); in the data active = inhibition above about 25%;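 also: 0% = vehicle and 100% = reference inhibitor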
LANA-H2A inh: blockers of LANA interaction with H2A/H2B – biochemical, FP readout, HTS, primary screen; cell-free LANA-H2A/H2B peptide, fluorescence polarization; inhibition, % (test concentration not listed); actives 0.6% (n = 320,000); in the data active = inhibition mostly above about 10%, no sharp cut-off; inactive = mostly below about 6.7%
HTR2A ag: mouse Htr2a agonists via beta-arrestin recruitment, primary screen, cell-based, luminescence; 5-hydroxytryptamine receptor 2A (Mus musculus), P35363; CHO-K1 mHTR2A beta-arrestin complementation; percent of 30 µM serotonin response; activation, % at 7.6 µM; actives 0.66% (n = 360,000);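 active = activation above a run cutoff, the mean activation of all tested compounds plus 3 SD, cut at about 14% in these data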;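 also: 0% = plate median of compound wells and 100% = 30 µM serotonin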
Rtt109 HAT inh: inhibitors of C. albicans Rtt109/Vps75 HAT, primary screen, biochemical, ThioGlo CoA-SH fluorescence, plate reader. purified Rtt109/Vps75, 4 h. inhibition, % at 34.9 µM. actives 0.16% (n = 330,000). AID 540336, 2011;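 active = inhibition of at least 50% in every replicate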
* hit, by the source's call; . = not tested or not shown; + = active, no number; ! = repeats disagree. Hits are enriched below; roughly 1.8% of the tested compounds scored in any of these assays.

SMILES | NOD2-RIPK2 inh | TLR9-MyD88 block | TLR4-MyD88 BLA | LANA-H2A inh | HTR2A ag | Rtt109 HAT inh
Cc1ccc(/C=C/C(=O)NCc2ccc(S(N)(=O)=O)cc2)o1 | -1.7 | 6.4 | -10.5 | . | 1.8 | 72.4*
O=C(NCc1ccccc1)C(c1ccccc1F)n1c(=O)c(-c2ccco2)nc2ccccc21 (stereo unspecified) | -11.2 | . | . | . | 2.3 | .
CCCCN1C(=O)C(=O)c2cc(Cl)ccc21 | 18.7 | -1.2 | . | + | 1.9 | -30.0
Cc1ccc(N(CCC#N)C(=O)COC(=O)c2ccccn2)cc1 | 10.3 | 5.2 | . | -2.8 | 3.9 | 1.6
CCOC(=O)C1(C)CCCCN1C(=O)c1cccc(Cl)c1 (stereo unspecified) | -3.2 | . | . | . | -3.0 | .
O=C(NCc1cccnc1)NC1(c2ccccc2)CC1 | -17.0 | 14.9 | -3.7 | -3.0 | 20.3* | -3.2
O=C(CO)c1c[nH]c2ccccc12 | -7.1 | . | . | . | 0.1 | .
CC(C)c1onc(C(=O)N2CCCCCC2)c1[N+](=O)[O-] | -8.2 | -3.0 | -0.8 | 33.4* | -2.5 | -3.2
Cc1ccc(NC(=O)C(C)OC(=O)COc2cccc(C(F)(F)F)c2)cc1 (stereo unspecified) | 6.4 | 7.2 | . | 18.7* | -8.5 | 4.6
O=C1C=C(OCCF)CC(c2cccc([N+](=O)[O-])c2)O1 (stereo unspecified) | -4.1 | . | . | . | -5.0 | .
Cc1ccc(CCN2CC(C(=O)N3CCN(c4ccc(F)cc4)CC3)CC2=O)cc1 (stereo unspecified) | -2.3 | -8.3 | 11.2 | 22.3* | -4.1 | -9.0
O=C(NCc1cccc(C(F)(F)F)c1)c1csc([C@@H]2O[C@H](CO)[C@H](O)[C@H](O)[C@H]2O)n1 | -5.3 | . | . | . | 2.4 | .
O=C(NCc1ccco1)C1CCC(N2C(=O)c3ccccc3C2=O)CC1 (stereo unspecified) | -7.2 | -5.7 | 3.0 | 23.3* | -0.9 | -17.5
COc1cccc(/C=C2\SC(=S)N(C(C)C(=O)NC3C=CS(=O)(=O)C3)C2=O)c1 (stereo unspecified) | 3.6 | -7.0 | . | 27.5* | 5.1 | 154.1*
CCOc1c(C)cnc2c1c(=O)n(Cc1ccc(Cl)cc1)c(=O)n2C | 11.2 | 7.4 | . | 16.6* | 1.5 | 1.4
Cc1cccc(CCNC(=O)CCc2nc(-c3ccccc3F)no2)c1 | -4.3 | 1.6 | -13.1 | -3.7 | 0.6 | -4.4
C=CCC1(O)C(=O)Nc2ccccc21 (stereo unspecified) | -9.7 | -2.2 | 8.5 | 1.1 | -0.5 | -0.6
CCCCCCCCCCCCCCCCCCNc1ccn(C2OC(COP(=O)(O)OCC3OC(n4cc(F)c(=O)[nH]c4=O)CC3O)C(O)C2O)c(=O)n1 (stereo unspecified) | -1.4 | 4.2 | . | . | -5.5 | 13.4
CN(Cc1c(C(=O)N2CCCCCCC2)nc2ccc(Cl)cn12)C1CCOC1 (stereo unspecified) | 0.5 | 5.2 | . | 19.4* | 6.7 | 3.5
O=C(Nc1ccccc1)c1cccc(C(F)(F)F)c1 | -15.2 | -4.6 | 7.0 | -2.4 | 0.0 | 13.8
CN1CCN(C(=O)OC2CC3CC2[C@H]2CCCCN2C3=O)CC1 (stereo partly specified) | 2.9 | . | . | . | -4.3 | .
COc1ccc(S(=O)(=O)N2CCC(C(=O)NCCC(=O)NCc3ccccc3OC)CC2)cc1 | -5.6 | 2.5 | . | 14.2* | -1.3 | -1.5
COc1cc(/C=N/N=C(N)N)ccc1OCc1ccccc1Cl | -0.7 | 3.2 | -9.7 | 0.3 | -0.6 | 69.0*
CCOC(=O)C1CCN(C(=O)c2sc3nc(-c4ccc(F)cc4)cn3c2C)CC1 | -2.8 | -12.5 | -4.1 | 136.5* | -2.0 | -0.6
OC[C@@H]1CN(Cc2ccc(-c3ccccc3)cc2)C[C@H](n2cnc3c(NCc4ccco4)ncnc32)O1 | 3.1 | . | . | . | 18.4* | .
SMILES | NOD2-RIPK2 inh | TLR9-MyD88 block | TLR4-MyD88 BLA | LANA-H2A inh | HTR2A ag | Rtt109 HAT inh
CCCC(=O)OCC1CN(Cc2ccco2)S(=O)(=O)c2c(F)cccc2O1 (stereo unspecified) | -7.5 | -3.7 | . | . | 0.1 | 0.5
CCOC(=O)c1sc2nc(N3CCOCC3)c3c(c2c1N)CCCC3 | 3.5 | -2.4 | -1.8 | 2.8 | -1.0 | -7.5
C#CCOCCOCCOCCNc1nc(N2CCN(C(=O)CCCCCCCCCCNC(=O)Cn3cc(C[C@@H](C)O)nn3)CC2)nc(N2CCN(C(=O)CCCCCCCCCCNC(=O)[C@H](CCCCN)n3cc(C[C@@H](C)CC)nn3)CC2)n1 | 24.1* | -1.7 | . | -16.9 | -2.3 | 43.6
COCCNC(=O)C1(C)CCN(Cc2ccc3ccccc3c2Br)C1 (stereo unspecified) | 4.9 | . | . | . | -5.2 | .
CCN(CC)S(=O)(=O)c1cccc(NC(=O)COC(=O)c2[nH]c(C)c(C(C)=O)c2C)c1 | 2.2 | 2.3 | . | . | 2.2 | .
NC(=O)c1ccc(-c2nnc(Nc3ccc(S(N)(=O)=O)cc3)c3ccccc23)cc1 | -6.2 | -10.4 | . | 3.0 | 7.1 | -3.1
C=CCn1c(SCC)nc(O)cc1=O | 0.2 | -13.7 | 3.3 | -7.6 | 4.5 | -5.6
OCC[C@@H]1C[C@H](O)[C@@H](O)[C@]2(OCCc3cc(C(F)(F)F)ccc32)O1 | 7.5 | 0.9 | . | . | -2.3 | .
CCOC(=O)C1CCN(C(=O)/C=C/c2ccccc2)CC1 | 5.4 | 3.6 | 8.3 | -3.9 | -4.2 | 26.5
Cc1ccc(Sc2ncccc2N)cc1 | 2.6 | . | . | 37.4* | -0.3 | .
OC(c1ccc(F)c(F)c1)c1nc(-c2cccc(C(F)(F)F)c2)cs1 (stereo unspecified) | 3.9 | . | . | . | 1.0 | .
Nc1ccccc1C(=O)NCc1ccco1 | -9.7 | -1.5 | . | -3.7 | 1.9 | -4.8
FC(F)(F)c1ccccc1Cc1c(-c2ccc(Cl)cc2)nc2c3ccccc3ccn12 | -11.7 | . | . | . | 0.3 | .
Cn1c(=O)[nH]c(=O)c2c1nc(Br)n2CCCc1ccccc1 | . | . | -4.1 | . | . | .
COc1ccccc1N1CCN(C(=O)c2cc3cc(C)ccc3[nH]2)CC1 | -1.2 | -5.9 | . | 14.9* | 5.2 | -9.9
Cc1ccc(OCC(=O)N/N=C\c2ccc(O)c([N+](=O)[O-])c2)c([N+](=O)[O-])c1 | -16.1 | -1.0 | -1.1 | 12.8* | -3.6 | -8.3
CCN(CC(=O)Nc1c(F)cccc1F)C(=O)CCCc1nc2ccccc2c(=O)[nH]1 | -6.6 | 6.9 | . | 9.7* | 0.2 | 0.7

From PubChem
